# Laboratory results published in PubChem BioAssay (NCATS).
# Inconclusive results are not listed. Where a call stands in place of a potency, no number is given. Values without a mark were called inactive. The source made the active and inactive calls. Unless noted, calls follow the shape of the full dose curve.
# Columns and labels:
# [1] = Primary qHTS for Huh7 cytotoxicity: counterscreen for inhibitors of MERS-S pseudotyped particle cell entry (AID 1479147)
# [2] = Primary qHTS for inhibitors of MERS-S pseudo-typed particle cell entry (AID 1479149); also: nearly all actives have a fitted effect of over 60% in size; also: potency is read from the fitted curve at half-maximal effect; as to activity change, negative = inhibition: series mostly up to about 57 µM
# [3] = Primary qHTS for Vero E6 cytotoxicity: counterscreen for inhibitors of SARS-S pseudo-typed particle cell entry (AID 1479150)
# [4] = Confirmatory qHTS for VERO E6 Cytotoxicity Assay: Counterscreen for SARS-CoV-2 CPE Assay (AID 1508605); also: nearly all actives have a fitted effect of over 60% in size; also: potency is read from the fitted curve at half-maximal effect
# [5] = Primary qHTS for inhibitors of La Crosse Virus (LACV) - induced cell death in SH-SY5Y cells (AID 1508616; active = well fitted curve in the direction sought with a large enough effect; an effect the other way counts as inactive or inconclusive;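 also: top concentration of the series differs between compounds; higher means more rescue of cells from virus-induced death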)
# Procedure, shortened: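 Screening measures cell viability in LACV-infected SH-SY5Y cultures. Compound was added before virus (0.01 MOI), and ATP was detected by luminescence 6 days later.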
# [6] = target: Calcium and integrin-binding protein 1 (Homo sapiens) (UniProt Q99828); assay: Primary qHTS for Identification of Calcium Integrin Binding Protein 1 (CIB1) Competitor (AID 1508620; active = well fitted curve in the direction sought with a large enough effect; an effect the other way counts as inactive or inconclusive;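 also: GST tagged CIB1 binding a fluorescein labelled alphaIIb integrin peptide tracer; top concentration of the series differs between compounds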)
# Calcium and integrin-binding protein 1 (Homo sapiens), sequence (Q99828 whole entry, looked up): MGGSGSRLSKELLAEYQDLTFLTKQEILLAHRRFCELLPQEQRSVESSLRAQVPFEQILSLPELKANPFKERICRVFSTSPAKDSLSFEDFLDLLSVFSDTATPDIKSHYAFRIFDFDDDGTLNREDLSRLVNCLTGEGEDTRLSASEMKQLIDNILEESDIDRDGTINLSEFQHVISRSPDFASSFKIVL
# Procedure, shortened: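 Fluorescence polarization competition: GST-tagged CIB1 (1 uM final) preincubated with compound 15 min at room temperature, then FITC-labelled alphaIIb peptide (100 nM final) added. After 15 min at room temperature, polarization read at Ex 480/Em 540.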
structure (smiles),measurement,setting,value
COC(=O)Nc1nc2ccc(C(=O)c3ccccc3)cc2[nH]1,Potency,[1],inactive
same,Potency,[2],inactive
same,Potency,[3],inactive
CCN(CCO)CCCC(C)Nc1ccnc2cc(Cl)ccc12 (stereo not given),outcome,[1],inactive [at 5.34 µM]
same,"activity change, negative = inhibition",[2],3.49% [at 5.34 µM]
same,outcome,[3],inactive [at 5.34 µM]
CCCCc1oc2ccccc2c1C(=O)c1cc(I)c(OCCN(CC)CC)c(I)c1,Potency,[1],inactive
same,Potency,[2],10 µM (active)
same,Potency,[3],inactive
same,Potency,[4],inactive
NC12CC3CC(CC(C3)C1)C2,Potency,[1],inactive
same,Potency,[2],inactive
same,Potency,[3],inactive
CC/C(=C(\c1ccccc1)c1ccc(OCCN(C)C)cc1)c1ccccc1,Potency,[1],inactive
same,Potency,[2],7.08 µM (active)
same,Potency,[3],inactive
same,Potency,[4],10 µM (active)
Nc1ncn([C@@H]2O[C@H](CO)[C@@H](O)[C@H]2O)c(=O)n1,Potency,[1],inactive
same,Potency,[3],inactive
CCCC(=O)Nc1ccc(OCC(O)CNC(C)C)c(C(C)=O)c1 (stereo not given),Potency,[1],inactive
same,Potency,[2],inactive
same,Potency,[3],inactive
Cc1ccc(C(=O)c2cc(O)c(O)c([N+](=O)[O-])c2)cc1,Potency,[1],inactive
same,Potency,[2],inactive
same,Potency,[3],inactive
C[C@@H](O[C@H]1OCCN(Cc2n[nH]c(=O)[nH]2)[C@H]1c1ccc(F)cc1)c1cc(C(F)(F)F)cc(C(F)(F)F)c1,Potency,[1],inactive
same,Potency,[3],inactive
CC(C)C1CCC(C(=O)N[C@H](Cc2ccccc2)C(=O)O)CC1 (stereo not given in full),Potency,[1],inactive
same,Potency,[2],inactive
same,Potency,[3],inactive
Cc1ccsc1C(=CCCN1CCC[C@@H](C(=O)O)C1)c1sccc1C,Potency,[1],inactive
same,Potency,[2],inactive
same,Potency,[3],inactive
Oc1cc(Cl)ccc1Oc1ccc(Cl)cc1Cl,Potency,[1],inactive
same,Potency,[2],inactive
same,Potency,[3],inactive
same,Potency,[5],inactive
same,Potency,[6],inactive
O=C1Nc2ccc(Cl)cc2[C@@](C#CC2CC2)(C(F)(F)F)O1,Potency,[1],inactive
same,Potency,[2],inactive
same,Potency,[3],inactive
same,Potency,[4],inactive
COCCCC/C(=N\OCCN)c1ccc(C(F)(F)F)cc1,Potency,[1],inactive
same,Potency,[2],inactive
same,Potency,[3],inactive
